# HCV inhibitor: blocks hepatitis C virus; hit rate 3.4% among 340,000; Huh7.5.1 HCVcc-Cre infection, luciferase reporter, 44 h; Potency, µM (series often up to 41.8 µM), for inactives: top-dose activity change, negative = inhibition, actives largely listed as inhibitors; AID 651820; also: potency is read from the fitted curve at half-maximal effect
#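 HCVcc-Cre virus at an moi near 0.5 was added right after compound to cells cultured 4 h from seeding (1,000 cells/well). Luciferase activity was determined 44 h later, 15 min after substrate addition at RT.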
# Pf growth 96h: P. falciparum growth inhibition at 96 hours; P. falciparum luciferase reporter growth, 96 h; Potency, µM (series often up to 28.7 µM), inactives show at the top dose activity change, negative = inhibition, usual class: inhibitors; hit rate 6.9% among 320,000; AID 504834; also: potency is read from the fitted curve at half-maximal effect
#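 Two parasite generations (96 h, 37 C, 5% CO2) of compound exposure in infected erythrocytes (0.05% parasitemia, 2% hematocrit). Luciferase-reporter P. falciparum; decreased luminescence indicates inhibited growth, aimed at apicoplast-acting delayed death.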
# HCMV antiviral: inhibitors of human cytomegalovirus; HFF cells, HCMV-luciferase reporter, 72 h; hits give low values; activity change, negative = inhibition, % at 57.5 µM; hit rate 4.5% among 410,000; in the data active = activity change below about -60%; inconclusive = no clear call, values can overlap the other calls; inactive = above about -39%
#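 Luciferase read-out from HCMV-luciferase-infected HFFs (MOI 1 PFU/cell) 72 h post infection at 37C; compounds added after 16 h cell attachment; activity normalized between buffer-only basal and Salinomycin (10uM) inhibitor controls.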
# Pf growth 48h: P. falciparum growth inhibition at 48 hours (one generation); hit rate 5.9% among 310,000; Potency, µM (titrated, usually from 28.7 µM), for inactives: at the top dose activity change, negative = inhibition, most hits filed as inhibitors; P. falciparum luciferase growth in erythrocytes, 48 h; AID 504832; also: potency is read from the fitted curve at half-maximal effect
#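 Read-out is firefly luciferase luminescence from an integrated reporter in P. falciparum, so falling signal marks reduced parasite growth. Infected erythrocytes were at 2% hematocrit and 0.1% parasitemia (final) in Albumax-supplemented RPMI 1640.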
# The depositor's hits bear a star; ? = inconclusive; nt = no result given. A selection: hits, their analogues and other compounds. The true share with any hit is near 13%. Unless noted, calls follow the shape of the dose curve; as a rule, active = well fitted inhibition curve with a large enough effect; inconclusive = small, poorly fitted or top-dose-only effect, or another doubt; inactive = no such curve, though single readings can be large or run the other way. % is scaled to controls: 0 for no effect and ±100 for the full control effect.
SMILES,HCV inhibitor,Pf growth 96h,HCMV antiviral,Pf growth 48h
S=C(c1ccc(-c2ccc(Br)cc2)o1)N1CCOCC1,?,275%,125,181%
COc1ccc(Nc2cc(C)nc(N)n2)cc1,-22%,?,-8,?
COc1ccc(OCCOc2ccc(S(=O)(=O)N3CCCC3)cc2C(N)=O)cc1,?,3.7µM*,-2,-8%
CCN(CC)c1nn2c(=O)c(C(=O)NCCc3cccc(C)c3)cnc2s1,nt,nt,-33,nt
Cc1[nH]c2ccccc2c1/C=N/NC(=O)c1cccc([N+](=O)[O-])c1,-29%,4%,-61*,0%
O=C(Nc1ccccc1Cc1ccccc1)c1oc2ccccc2c1COc1ccccc1,8%,10µM*,26,?
Cc1nc(S(=O)(=O)N2CCN(c3ccc(Cl)cc3)CC2)cn1C,nt,nt,-1,nt
O=C(CCCl)Nc1nc2c(s1)CCc1ccccc1-2,-29%,2.1µM*,-15,?
CCc1nc(Nc2ccccc2)c2nnn(Cc3ccccc3)c2n1,?,10µM*,22,37%
COc1cc(S(=O)(=O)N(Cc2cccc(OC)c2OC)CC2CCCO2)ccc1-n1cnnn1 (stereo unspecified),0%,?,0,?
COCCCNC(=O)CCc1c(C)nc2cc(-c3ccc(Cl)cc3)nn2c1C,nt,nt,-21,nt
CN(C)c1nc(SCc2ccccc2Cl)nc2c1CCCC2,-17%,?,nt,?
COc1ccc(/C(C)=N/N2C(=O)c3ccccc3NC2c2ccc(O)c(OC)c2)cc1 (stereo unspecified),6%,11%,38,66%
O=C(NCc1ccc(F)cc1)c1ccc2c(O)c(S(=O)(=O)c3ccccc3)c(=O)[nH]c2c1,nt,nt,-1,nt
COc1ccc(Nc2nc(C)c3ccccc3n2)cc1,?,3.7µM*,54,115%
COc1cc(OC)cc(C(=O)N2CCN(Cc3ccccc3C(F)(F)F)CC2)c1,-28%,?,33,6%
Cc1cc(C)c(NC(=S)N(CCc2ccncc2)C(C)C)c(C)c1,5%,-7%,?,10µM*
CCC1CCCCN1CC(=O)c1c(C)[nH]c2ccccc12 (stereo unspecified),-7%,-27%,75,4%
Nc1ccc(Br)c2cccnc12,?,27%,-26,13%
Cn1c(N)c(C(=O)CSc2nnc(-c3ccccc3F)n2N)c(=O)n(C)c1=O,19%,10µM*,-10,?
COC(CNC(=O)c1cccnc1)OC,9%,40%,-62*,2%
CCc1ccccc1N1CC23C=CC(O2)C(C(=O)OCC(C)C)C3C1=O (stereo unspecified),10%,3.7µM*,11,nt
COc1ccc(NC(=O)c2cc(-c3ccc(C)o3)nc3ccccc23)c(OC)c1,10µM*,nt,-19,nt
Cc1ccc(-c2nnc(-c3ccc(NC(=O)Cc4cccs4)cc3)o2)cc1,?,4%,-85*,7%
CCOC(=O)N1CCC(NS(=O)(=O)c2ccc3c(c2)OCC(=O)N3)CC1,-9%,?,19,31%
SMILES,HCV inhibitor,Pf growth 96h,HCMV antiviral,Pf growth 48h
COc1ccc2nc(N3CCCC3)c(C#N)cc2c1,?,8.3µM*,61,nt
CC1CCCCN1S(=O)(=O)c1ccc(NC(=O)c2ccco2)cc1 (stereo unspecified),3%,13µM*,34,nt
COC(=O)c1ccc(NC(=O)Nc2ccc([N+](=O)[O-])cc2)cc1,?,-7%,-23,?
O=C(CSc1nnnn1C1CC1)Nc1cccc(S(=O)(=O)N2CCCC2)c1,-22%,?,-75*,?
COc1ccc(C2=NOC(Cn3c(Cc4ccc(Cl)cc4)nc4c3c(=O)n(C)c(=O)n4C)C2)cc1 (stereo unspecified),1.4µM*,13µM*,-9,-9%
Cc1ccc(NC2=CC(=O)CC(c3ccc(Cl)cc3)C2)cc1 (stereo unspecified),-11%,?,-31,13µM*
Cc1nn(-c2ccc([N+](=O)[O-])cc2)c2c1C(c1cccc(Br)c1)N1C(=N2)C(=O)Nc2ccccc21 (stereo unspecified),-24%,1µM*,?,1.3µM*
COc1ccc(-c2cc(C(F)(F)F)nc(S(=O)(=O)CCCC(=O)Nc3cccnc3Cl)n2)cc1OC,?,-9%,24,12µM*
COc1cc(C2c3cc4c(cc3OC(NCc3ccccc3)C2C)OCO4)cc(OC)c1OC (stereo unspecified),-9%,nt,-80*,nt
CCc1ccc(C2=NNC(=Nc3cccc(S(=O)(=O)N(C)C)c3)SC2)cc1,4.5µM*,?,-99*,?
COc1ccc(NC(=O)CCn2cnc3onc(-c4ccc(F)cc4)c3c2=O)cc1OC,nt,nt,-72*,nt
CCCCNC(=O)CN1CCC2(O)CCCCC2C1c1ccccc1OC (stereo unspecified),-2%,?,-38,?
CCN(CC)CCN(C(=O)c1ccco1)c1nc2c(C)cccc2s1,nt,nt,30,nt
N#Cc1ccc(-c2cccc3nccn23)cc1,nt,nt,20,nt
COc1ccc(/C=N/NC(=O)c2ccc(CN3C(=O)c4cccc5cccc3c45)cc2)cc1O,?,-4%,-26,?
CCOC(=O)N1CCN(C(=O)CN(c2cc(Cl)ccc2OC)S(=O)(=O)c2ccccc2)CC1,-7%,?,-92*,?
O=C(Nc1nnc(C2=COCCO2)o1)c1cccc(F)c1,-3%,15µM*,1,?
Clc1ccccc1-c1nc2ccccc2[nH]1,1%,164%,99,75%
Cc1cccc(Cn2ccn(Cc3ccc(Cl)cc3)c(=O)c2=O)c1,nt,nt,-62*,nt
CC(C)NC(=O)CSc1nc2ccccc2n1CC(=O)N(C(C)C)C(C)C,-10%,4.1µM*,?,5%
C=CCc1cc(Cl)ccc1OCCOCCNCCOC,?,?,8,-15%
CNC(=O)c1ccsc1NC(=O)c1ccc(S(=O)(=O)N2CCCc3ccccc32)cc1,10µM*,9.3µM*,-62*,12µM*
COc1ccc2c([N+](=O)[O-])c(C)[nH]c2c1,nt,nt,-15,nt
CCOc1ccccc1CNC(=O)c1cc2c(=O)n(Cc3ccccc3)ccc2nc1C,nt,nt,-23,nt
O=C(CN1C(=O)C2(SCC(=O)N2c2ccccc2)c2ccccc21)NCCc1ccccc1 (stereo unspecified),nt,nt,0,nt
Cc1ccc(C)c(C(=O)NCCN(C)C)c1,1%,nt,60,11%
O=C(CSc1nc(C2CC2)nc2ccccc12)N1CCCCC1,-21%,-11%,-11,?
CCOC(=O)c1c(C)oc2nc(C)nc(NCCCN3CCN(c4cccc(C)c4)C(C)C3)c12 (stereo unspecified),nt,nt,-1,nt
O=C(CSc1nccn1Cc1ccco1)Nc1ccc(OC(F)(F)F)cc1,nt,nt,62,nt

# Screening results from PubChem.
